# Data from article PMC7862700, “An all-to-all approach to the identification of sequence-specific readers for epigenetic DNA modifications on cytosine”.
# Experiments:
# Assay in all cases: DAPPL (digital affinity profiling via proximity ligation, sequencing); 10 mM Tris-HCl pH 7.5, 50 mM NaCl, 1 mM DTT, 4% glycerol, room temperature, 30 min; GST-TFs on glutathione beads, 16-mer random dsDNA library, 0.1% formaldehyde crosslink after washing; high values mean tight binding
# Conditions in all cases: protein: recombinant; tags: N-terminal GST; dsDNA, one strand shown
# FLI1 = biological target: T1, FLI1 (Homo sapiens, UniProt Q01543 1-452)
# T1 sequence: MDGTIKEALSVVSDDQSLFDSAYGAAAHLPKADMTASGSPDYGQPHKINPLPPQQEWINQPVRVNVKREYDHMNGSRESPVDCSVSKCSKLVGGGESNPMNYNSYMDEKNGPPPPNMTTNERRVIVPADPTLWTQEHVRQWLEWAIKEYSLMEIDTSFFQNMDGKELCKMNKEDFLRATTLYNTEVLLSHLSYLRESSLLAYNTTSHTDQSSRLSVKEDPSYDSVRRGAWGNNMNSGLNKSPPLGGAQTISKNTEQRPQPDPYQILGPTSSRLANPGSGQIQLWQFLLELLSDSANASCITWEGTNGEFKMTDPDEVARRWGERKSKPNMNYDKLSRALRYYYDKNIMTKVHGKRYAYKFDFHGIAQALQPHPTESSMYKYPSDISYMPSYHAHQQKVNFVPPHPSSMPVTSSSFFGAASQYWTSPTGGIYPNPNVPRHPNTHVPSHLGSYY
# Method in brief: (§1)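 Binding signal is defined as a hexamer's read frequency for one factor over its frequency for the tag-only sample. To obtain reads, GST-fused human transcription factors were expressed in yeast, captured on glutathione beads, barcoded with DNA and pooled with that sample. Pools met 200 nmole of a 16-mer random double-stranded DNA library in Tris/NaCl/DTT/glycerol buffer for 30 min at room temperature before washing, 0.1% formaldehyde crosslinking, proximity ligation (BsaI/T4 ligase, 1 h, 37 °C), PCR and Illumina NextSeq500 sequencing.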
# ELK1 = biological target: T2, ELK1 (Homo sapiens, UniProt P19419 1-428)
# T2 sequence: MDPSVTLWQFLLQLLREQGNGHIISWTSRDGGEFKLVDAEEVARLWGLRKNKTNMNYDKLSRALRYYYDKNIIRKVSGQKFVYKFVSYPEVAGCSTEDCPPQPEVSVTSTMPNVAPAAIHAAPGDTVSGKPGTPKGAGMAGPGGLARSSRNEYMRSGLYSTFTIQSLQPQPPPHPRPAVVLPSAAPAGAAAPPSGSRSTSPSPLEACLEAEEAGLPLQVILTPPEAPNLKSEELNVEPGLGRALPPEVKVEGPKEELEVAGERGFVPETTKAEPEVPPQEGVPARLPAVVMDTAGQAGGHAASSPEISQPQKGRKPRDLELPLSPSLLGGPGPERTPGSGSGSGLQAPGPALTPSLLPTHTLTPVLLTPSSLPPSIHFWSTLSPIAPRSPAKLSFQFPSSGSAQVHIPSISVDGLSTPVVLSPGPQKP
# Method in brief: as §1
# GABPA = biological target: T3, GABPA (Homo sapiens, UniProt Q06546 1-454)
# T3 sequence: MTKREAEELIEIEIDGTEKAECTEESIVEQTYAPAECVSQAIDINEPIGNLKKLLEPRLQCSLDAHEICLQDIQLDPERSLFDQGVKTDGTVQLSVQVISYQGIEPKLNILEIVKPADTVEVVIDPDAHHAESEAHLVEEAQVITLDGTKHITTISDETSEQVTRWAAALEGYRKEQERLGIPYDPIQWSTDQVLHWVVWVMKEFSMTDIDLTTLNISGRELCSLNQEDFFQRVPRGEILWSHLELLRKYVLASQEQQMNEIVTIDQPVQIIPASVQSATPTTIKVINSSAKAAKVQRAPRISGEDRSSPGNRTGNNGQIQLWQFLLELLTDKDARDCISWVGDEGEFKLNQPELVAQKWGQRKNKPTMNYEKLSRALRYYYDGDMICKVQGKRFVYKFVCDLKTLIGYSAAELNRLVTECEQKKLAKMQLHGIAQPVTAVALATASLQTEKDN
# Method in brief: as §1
# ERG = biological target: T4, ERG (Homo sapiens, UniProt P11308 1-479)
# T4 sequence: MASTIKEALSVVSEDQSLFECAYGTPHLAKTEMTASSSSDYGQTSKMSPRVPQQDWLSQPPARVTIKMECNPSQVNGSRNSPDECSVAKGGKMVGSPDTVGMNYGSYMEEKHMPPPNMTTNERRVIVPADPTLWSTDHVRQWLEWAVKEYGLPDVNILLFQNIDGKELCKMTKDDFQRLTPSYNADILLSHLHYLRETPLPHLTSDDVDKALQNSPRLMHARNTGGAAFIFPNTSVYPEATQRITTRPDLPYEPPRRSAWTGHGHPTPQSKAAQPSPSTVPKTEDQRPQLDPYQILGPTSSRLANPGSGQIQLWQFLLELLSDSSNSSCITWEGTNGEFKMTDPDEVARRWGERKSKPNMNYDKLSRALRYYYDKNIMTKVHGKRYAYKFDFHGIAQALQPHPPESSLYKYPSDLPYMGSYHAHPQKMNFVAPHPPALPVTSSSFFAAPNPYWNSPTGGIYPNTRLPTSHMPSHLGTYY
# Method in brief: as §1
# ELF1 = ELF1 (Homo sapiens, UniProt P32519 1-619)
# Method in brief: as §1
# EHF = biological target: T5, EHF (Homo sapiens, UniProt Q9NZC4 1-300)
# T5 sequence: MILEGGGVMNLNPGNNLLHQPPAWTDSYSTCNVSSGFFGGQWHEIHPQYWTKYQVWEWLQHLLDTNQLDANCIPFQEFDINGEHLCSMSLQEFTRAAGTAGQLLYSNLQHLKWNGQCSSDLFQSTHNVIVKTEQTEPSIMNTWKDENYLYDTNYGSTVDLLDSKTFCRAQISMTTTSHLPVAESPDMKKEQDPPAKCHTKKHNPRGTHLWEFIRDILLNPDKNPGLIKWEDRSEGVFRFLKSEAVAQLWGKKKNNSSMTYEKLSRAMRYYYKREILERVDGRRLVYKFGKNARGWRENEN
# Method in brief: as §1
# SPI1 = SPI1 (Homo sapiens, UniProt P17947 1-270)
# Method in brief: as §1
# SPIB = SPIB (Homo sapiens, UniProt Q01892 1-262)
# Method in brief: as §1
# ELK3 = biological target: T6, ELK3 (Homo sapiens, UniProt P41970 1-407)
# T6 sequence: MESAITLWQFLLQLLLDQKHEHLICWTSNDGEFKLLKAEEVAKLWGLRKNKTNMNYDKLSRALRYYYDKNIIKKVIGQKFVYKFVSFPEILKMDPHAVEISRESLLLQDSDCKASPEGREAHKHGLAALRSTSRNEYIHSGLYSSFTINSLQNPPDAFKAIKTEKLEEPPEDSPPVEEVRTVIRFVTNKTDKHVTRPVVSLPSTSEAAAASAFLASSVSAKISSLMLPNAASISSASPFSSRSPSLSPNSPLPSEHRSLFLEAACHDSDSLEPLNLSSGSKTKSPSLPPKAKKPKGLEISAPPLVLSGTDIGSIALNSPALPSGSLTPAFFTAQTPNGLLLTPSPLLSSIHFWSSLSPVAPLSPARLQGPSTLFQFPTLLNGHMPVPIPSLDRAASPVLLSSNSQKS
# Method in brief: as §1
# FEV = biological target: T7, FEV (Homo sapiens, UniProt Q99581 1-238)
# T7 sequence: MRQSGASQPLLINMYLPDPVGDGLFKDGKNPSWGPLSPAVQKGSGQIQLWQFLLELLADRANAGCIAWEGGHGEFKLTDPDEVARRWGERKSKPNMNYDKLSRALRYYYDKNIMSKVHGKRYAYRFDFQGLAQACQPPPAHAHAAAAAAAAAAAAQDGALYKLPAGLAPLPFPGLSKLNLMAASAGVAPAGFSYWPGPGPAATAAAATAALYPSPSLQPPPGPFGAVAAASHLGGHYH
# Method in brief: as §1
# ETV5 = ETV5 (Homo sapiens, UniProt P41161 1-510)
# Method in brief: as §1
# SPIC = biological target: T8, SPIC (Homo sapiens, UniProt Q8N5J4 1-248)
# T8 sequence: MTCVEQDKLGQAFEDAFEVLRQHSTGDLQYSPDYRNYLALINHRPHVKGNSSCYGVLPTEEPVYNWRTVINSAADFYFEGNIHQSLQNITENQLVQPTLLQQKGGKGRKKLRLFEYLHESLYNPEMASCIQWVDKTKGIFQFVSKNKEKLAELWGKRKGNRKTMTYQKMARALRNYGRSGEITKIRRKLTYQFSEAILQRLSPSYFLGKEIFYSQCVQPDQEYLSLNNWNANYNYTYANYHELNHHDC
# Method in brief: as §1
# ELF4 = ELF4 (Homo sapiens, UniProt Q99607 1-663)
# Method in brief: as §1
# ETV1 = ETV1 (Homo sapiens, UniProt P50549 1-477)
# Method in brief: as §1
# ERF = biological target: T9, ERF (Homo sapiens, UniProt P50548 1-548)
# T9 sequence: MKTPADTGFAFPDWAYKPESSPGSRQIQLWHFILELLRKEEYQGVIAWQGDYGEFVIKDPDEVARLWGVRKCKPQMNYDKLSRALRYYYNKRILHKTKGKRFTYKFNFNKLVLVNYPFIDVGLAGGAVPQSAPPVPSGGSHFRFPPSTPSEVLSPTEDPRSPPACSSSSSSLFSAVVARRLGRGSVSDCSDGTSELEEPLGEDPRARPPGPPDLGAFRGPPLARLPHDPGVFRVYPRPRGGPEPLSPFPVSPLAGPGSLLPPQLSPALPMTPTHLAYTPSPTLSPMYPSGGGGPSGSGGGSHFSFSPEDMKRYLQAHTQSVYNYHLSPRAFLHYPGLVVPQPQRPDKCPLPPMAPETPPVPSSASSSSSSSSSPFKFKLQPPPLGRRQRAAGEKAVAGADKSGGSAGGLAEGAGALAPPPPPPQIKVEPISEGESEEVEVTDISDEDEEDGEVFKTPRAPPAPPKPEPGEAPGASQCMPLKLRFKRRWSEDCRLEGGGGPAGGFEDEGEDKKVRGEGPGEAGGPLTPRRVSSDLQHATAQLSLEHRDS
# Method in brief: as §1
# ETV3L = biological target: T10, ETV3L (Homo sapiens, UniProt Q6ZN32 1-361)
# T10 sequence: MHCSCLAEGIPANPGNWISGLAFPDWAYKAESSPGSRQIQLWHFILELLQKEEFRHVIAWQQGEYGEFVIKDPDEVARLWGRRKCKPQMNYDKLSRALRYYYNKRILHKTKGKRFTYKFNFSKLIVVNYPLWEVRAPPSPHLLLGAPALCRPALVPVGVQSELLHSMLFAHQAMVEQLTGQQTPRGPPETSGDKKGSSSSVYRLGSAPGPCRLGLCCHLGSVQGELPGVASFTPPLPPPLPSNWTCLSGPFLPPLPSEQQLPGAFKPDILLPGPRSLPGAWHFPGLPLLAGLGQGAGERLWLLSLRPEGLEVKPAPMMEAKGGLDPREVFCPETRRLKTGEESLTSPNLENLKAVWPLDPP
# Method in brief: as §1
# ETS2 = biological target: T11, ETS2 (Homo sapiens, UniProt P15036 1-469)
# T11 sequence: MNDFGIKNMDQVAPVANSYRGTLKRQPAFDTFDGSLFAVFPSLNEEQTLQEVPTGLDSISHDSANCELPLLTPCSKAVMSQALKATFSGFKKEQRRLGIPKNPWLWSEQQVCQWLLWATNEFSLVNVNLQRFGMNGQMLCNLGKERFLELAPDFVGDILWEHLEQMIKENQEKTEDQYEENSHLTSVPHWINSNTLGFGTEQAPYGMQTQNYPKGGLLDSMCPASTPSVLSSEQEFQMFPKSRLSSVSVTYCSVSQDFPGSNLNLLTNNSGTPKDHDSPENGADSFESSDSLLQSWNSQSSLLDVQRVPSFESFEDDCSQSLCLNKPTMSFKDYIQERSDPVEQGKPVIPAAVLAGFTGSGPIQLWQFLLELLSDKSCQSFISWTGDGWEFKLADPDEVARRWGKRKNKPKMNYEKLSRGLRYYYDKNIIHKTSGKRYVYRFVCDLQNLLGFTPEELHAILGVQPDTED
# Method in brief: as §1
# SPDEF = biological target: T12, SPDEF (Homo sapiens, UniProt O95238 1-335)
# T12 sequence: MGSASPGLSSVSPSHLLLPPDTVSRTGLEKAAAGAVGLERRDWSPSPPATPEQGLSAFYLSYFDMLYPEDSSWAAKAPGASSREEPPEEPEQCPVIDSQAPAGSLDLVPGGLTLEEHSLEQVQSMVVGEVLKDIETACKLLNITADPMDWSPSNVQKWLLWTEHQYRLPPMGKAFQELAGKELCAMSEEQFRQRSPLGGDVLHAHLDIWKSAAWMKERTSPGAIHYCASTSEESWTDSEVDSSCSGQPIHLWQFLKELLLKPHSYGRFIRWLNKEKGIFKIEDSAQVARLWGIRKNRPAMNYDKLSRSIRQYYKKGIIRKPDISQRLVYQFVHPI
# Method in brief: as §1
# ETV3 = biological target: T13, ETV3 (Homo sapiens, UniProt P41162-2 1-143)
# T13 sequence: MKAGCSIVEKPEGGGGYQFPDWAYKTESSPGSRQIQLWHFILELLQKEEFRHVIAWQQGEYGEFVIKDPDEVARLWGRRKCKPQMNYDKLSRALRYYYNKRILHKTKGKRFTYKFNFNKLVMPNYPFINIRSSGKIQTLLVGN
# Method in brief: as §1
# ETV6 = ETV6 (Homo sapiens, UniProt P41212 1-452)
# Method in brief: as §1
# Chain of ETV6 (P41212 whole entry): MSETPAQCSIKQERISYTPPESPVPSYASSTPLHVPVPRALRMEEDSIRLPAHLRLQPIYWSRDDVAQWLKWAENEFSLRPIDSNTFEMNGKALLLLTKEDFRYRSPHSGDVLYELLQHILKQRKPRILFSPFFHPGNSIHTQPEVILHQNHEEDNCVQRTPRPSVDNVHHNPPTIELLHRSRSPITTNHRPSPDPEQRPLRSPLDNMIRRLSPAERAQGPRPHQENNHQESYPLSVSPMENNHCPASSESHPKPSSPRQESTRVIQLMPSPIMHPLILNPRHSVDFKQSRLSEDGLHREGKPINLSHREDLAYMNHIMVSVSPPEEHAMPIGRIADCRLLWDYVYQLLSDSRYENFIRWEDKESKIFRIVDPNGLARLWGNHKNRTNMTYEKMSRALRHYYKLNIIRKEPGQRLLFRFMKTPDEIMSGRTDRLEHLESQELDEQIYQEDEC
# Chain of SPIB (Q01892 whole entry): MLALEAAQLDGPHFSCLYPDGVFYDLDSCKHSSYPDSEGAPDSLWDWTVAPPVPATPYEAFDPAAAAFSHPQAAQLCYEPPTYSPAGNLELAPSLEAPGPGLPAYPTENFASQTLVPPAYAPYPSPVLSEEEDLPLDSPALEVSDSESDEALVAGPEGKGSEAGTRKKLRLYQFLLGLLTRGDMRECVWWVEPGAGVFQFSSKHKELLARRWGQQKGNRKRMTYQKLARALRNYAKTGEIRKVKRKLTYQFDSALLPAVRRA
# Chain of ETV1 (P50549 whole entry): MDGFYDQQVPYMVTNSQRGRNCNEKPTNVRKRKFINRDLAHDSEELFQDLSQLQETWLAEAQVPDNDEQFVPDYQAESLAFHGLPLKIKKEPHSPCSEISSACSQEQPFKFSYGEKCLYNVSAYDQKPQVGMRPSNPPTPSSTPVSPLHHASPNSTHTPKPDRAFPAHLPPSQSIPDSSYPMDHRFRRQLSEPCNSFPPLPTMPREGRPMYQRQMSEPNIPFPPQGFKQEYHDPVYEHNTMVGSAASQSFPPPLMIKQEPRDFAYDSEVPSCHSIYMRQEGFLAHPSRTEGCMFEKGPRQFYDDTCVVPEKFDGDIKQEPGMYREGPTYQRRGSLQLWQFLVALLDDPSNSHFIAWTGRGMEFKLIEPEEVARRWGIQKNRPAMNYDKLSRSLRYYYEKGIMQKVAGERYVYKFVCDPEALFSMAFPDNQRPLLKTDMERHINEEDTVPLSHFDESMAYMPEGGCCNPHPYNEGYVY
# Chain of ELF1 (P32519 whole entry): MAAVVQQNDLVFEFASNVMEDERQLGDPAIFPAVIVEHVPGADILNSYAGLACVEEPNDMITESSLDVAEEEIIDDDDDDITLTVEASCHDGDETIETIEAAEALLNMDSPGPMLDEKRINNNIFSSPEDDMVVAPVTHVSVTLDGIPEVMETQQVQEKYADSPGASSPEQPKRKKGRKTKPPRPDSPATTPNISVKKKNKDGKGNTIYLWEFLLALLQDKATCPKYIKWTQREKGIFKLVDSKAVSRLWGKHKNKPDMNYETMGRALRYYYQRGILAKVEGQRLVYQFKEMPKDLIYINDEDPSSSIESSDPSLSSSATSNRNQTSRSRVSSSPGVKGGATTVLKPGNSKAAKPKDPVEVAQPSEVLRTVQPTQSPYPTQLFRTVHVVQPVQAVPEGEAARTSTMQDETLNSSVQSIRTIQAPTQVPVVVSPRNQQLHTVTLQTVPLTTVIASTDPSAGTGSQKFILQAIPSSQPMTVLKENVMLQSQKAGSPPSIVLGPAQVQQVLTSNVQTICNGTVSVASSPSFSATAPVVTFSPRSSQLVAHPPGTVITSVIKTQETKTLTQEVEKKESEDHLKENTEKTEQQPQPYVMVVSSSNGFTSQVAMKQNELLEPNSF
# Chain of ELF4 (Q99607 whole entry): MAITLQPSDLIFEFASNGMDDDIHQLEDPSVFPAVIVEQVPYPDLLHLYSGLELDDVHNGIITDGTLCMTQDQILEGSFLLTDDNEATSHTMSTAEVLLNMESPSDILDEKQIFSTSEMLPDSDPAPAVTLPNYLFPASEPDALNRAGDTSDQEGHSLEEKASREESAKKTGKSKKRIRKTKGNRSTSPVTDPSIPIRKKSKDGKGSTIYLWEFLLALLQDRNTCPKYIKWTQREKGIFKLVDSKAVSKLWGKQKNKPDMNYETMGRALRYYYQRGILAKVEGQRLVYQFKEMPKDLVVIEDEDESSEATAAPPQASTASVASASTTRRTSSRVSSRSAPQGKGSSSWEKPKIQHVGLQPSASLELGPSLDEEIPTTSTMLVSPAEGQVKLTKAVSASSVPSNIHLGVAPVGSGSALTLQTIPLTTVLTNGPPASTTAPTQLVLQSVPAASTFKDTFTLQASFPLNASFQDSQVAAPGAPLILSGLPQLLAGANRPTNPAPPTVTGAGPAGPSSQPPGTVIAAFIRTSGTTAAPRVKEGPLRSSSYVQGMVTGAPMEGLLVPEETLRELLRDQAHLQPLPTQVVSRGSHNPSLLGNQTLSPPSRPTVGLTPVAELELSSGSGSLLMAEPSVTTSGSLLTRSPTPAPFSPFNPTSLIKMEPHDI
# Chain of ETV5 (P41161 whole entry): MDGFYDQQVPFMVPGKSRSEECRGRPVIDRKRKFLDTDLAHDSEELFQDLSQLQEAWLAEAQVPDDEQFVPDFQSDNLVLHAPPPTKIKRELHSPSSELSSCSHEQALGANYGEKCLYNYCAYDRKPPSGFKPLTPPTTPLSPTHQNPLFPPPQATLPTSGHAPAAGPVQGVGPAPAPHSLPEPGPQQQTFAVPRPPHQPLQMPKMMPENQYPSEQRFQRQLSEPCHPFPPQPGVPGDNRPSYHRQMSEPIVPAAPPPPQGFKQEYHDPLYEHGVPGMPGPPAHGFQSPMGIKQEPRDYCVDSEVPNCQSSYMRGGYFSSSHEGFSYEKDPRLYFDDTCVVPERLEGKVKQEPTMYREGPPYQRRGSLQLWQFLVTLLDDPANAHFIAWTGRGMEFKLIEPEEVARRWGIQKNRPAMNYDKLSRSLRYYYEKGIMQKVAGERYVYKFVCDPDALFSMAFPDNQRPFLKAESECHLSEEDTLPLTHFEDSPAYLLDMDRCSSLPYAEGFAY
sequence,measurement,setting,value
ACGATG,binding signal,FLI1,"1.24 fold enrichment (6-mer frequency, TF over GST control)"
same,binding signal,ELK1,"1.06 fold enrichment (6-mer frequency, TF over GST control)"
same,binding signal,GABPA,"1.17 fold enrichment (6-mer frequency, TF over GST control)"
same,binding signal,ERG,"1.13 fold enrichment (6-mer frequency, TF over GST control)"
same,binding signal,ELF1,"1.06 fold enrichment (6-mer frequency, TF over GST control)"
same,binding signal,EHF,"1.16 fold enrichment (6-mer frequency, TF over GST control)"
same,binding signal,SPI1,"1.17 fold enrichment (6-mer frequency, TF over GST control)"
same,binding signal,SPIB,"1.18 fold enrichment (6-mer frequency, TF over GST control)"
same,binding signal,ELK3,"1.17 fold enrichment (6-mer frequency, TF over GST control)"
same,binding signal,FEV,"1.05 fold enrichment (6-mer frequency, TF over GST control)"
same,binding signal,ETV5,"1.12 fold enrichment (6-mer frequency, TF over GST control)"
same,binding signal,SPIC,"1.03 fold enrichment (6-mer frequency, TF over GST control)"
same,binding signal,ELF4,"1.12 fold enrichment (6-mer frequency, TF over GST control)"
same,binding signal,ETV1,"1.12 fold enrichment (6-mer frequency, TF over GST control)"
same,binding signal,ERF,"1.09 fold enrichment (6-mer frequency, TF over GST control)"
same,binding signal,ETV3L,"1.14 fold enrichment (6-mer frequency, TF over GST control)"
same,binding signal,ETS2,"1.12 fold enrichment (6-mer frequency, TF over GST control)"
same,binding signal,SPDEF,"1.14 fold enrichment (6-mer frequency, TF over GST control)"
same,binding signal,ETV3,"1.08 fold enrichment (6-mer frequency, TF over GST control)"
same,binding signal,ETV6,"1.06 fold enrichment (6-mer frequency, TF over GST control)"
